# Reference: PubChem BioAssay AID1499 (Sanford-Burnham Center for Chemical Genomics, 2009)
# Screen size: about 93,000 compounds; about 65 (0.07%) were called active.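 How the source made its calls: active means 10 µM primary screen giving 50% or more activity, confirmed by 40% or more on retest at that dose; inactive means the rest.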 The entries come from a sample that favours actives as a whole.
# Target: Integrin beta-2 (Homo sapiens) + Integrin alpha-M (Homo sapiens) (UniProt P05107+P11215)
# Assay: agonists of integrin CD11b/CD18-fibrinogen binding – K562 cells, luminescence, primary screen (AID 1499)
# Settings: K562 CD11b/CD18 adhesion to fibrinogen, ATPlite luminescence; at 10 µM; stronger effect = higher value
# Integrin beta-2 (Homo sapiens) + Integrin alpha-M (Homo sapiens), sequence (P05107 whole entry, looked up, other chains not shown): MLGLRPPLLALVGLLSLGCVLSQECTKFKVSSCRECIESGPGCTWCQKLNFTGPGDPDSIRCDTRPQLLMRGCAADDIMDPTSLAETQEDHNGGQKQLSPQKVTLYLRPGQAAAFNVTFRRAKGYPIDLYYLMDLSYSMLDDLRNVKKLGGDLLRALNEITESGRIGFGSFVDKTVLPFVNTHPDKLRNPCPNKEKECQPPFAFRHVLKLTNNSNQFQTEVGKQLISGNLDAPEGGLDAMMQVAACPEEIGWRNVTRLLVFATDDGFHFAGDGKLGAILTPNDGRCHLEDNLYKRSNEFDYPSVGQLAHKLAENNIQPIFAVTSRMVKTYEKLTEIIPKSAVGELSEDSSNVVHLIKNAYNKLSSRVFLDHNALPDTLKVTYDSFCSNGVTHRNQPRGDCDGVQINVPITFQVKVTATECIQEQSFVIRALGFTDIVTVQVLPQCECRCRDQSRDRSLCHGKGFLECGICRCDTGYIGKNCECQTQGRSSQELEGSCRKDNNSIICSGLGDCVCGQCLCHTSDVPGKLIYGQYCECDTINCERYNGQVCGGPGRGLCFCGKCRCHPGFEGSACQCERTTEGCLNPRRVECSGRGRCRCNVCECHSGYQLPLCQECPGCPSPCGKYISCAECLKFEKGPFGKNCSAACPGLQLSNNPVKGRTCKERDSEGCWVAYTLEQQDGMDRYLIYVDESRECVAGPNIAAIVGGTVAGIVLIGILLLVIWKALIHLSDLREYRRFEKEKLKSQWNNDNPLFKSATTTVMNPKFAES
row,Compound,activation
1,O=C(Cc1c[nH]c2ccccc12)N/N=C/c1cccc(F)c1,1% (inactive)
2,Cc1ccc(-c2csc(NC(=O)c3cccs3)n2)cc1,3.8% (inactive)
3,Cc1nn(C)c(Oc2ccccc2)c1CCNS(=O)(=O)c1ccc(F)cc1,4.8% (inactive)
4,CCOC(=O)c1c(NC(=S)Nc2ccccc2C)sc2c1CCC2,2.8% (inactive)
5,CCCOC(=O)c1c(NC(=O)c2cnn3c2NC(c2ccccc2)CC3C(F)(F)F)sc2c1CCCC2 (stereo not drawn),62.7% (inactive)
6,Cc1ccc(-c2nnc(-c3ccc(NC(=O)c4cccs4)cc3)o2)cc1,161% (active)
7,CCOC(=O)c1oc2c(CN3CCN(C)CC3)c(O)ccc2c(=O)c1-c1ccc(Br)cc1,2% (inactive)
8,COc1cccc(N(C(=O)C2COc3ccccc3O2)C(C(=O)NC2CCCCC2)c2ccc(O)cc2)c1 (stereo not drawn),-0.8% (inactive)
9,O=C(Cc1ccc(-c2ccccc2)cc1)NC(c1ccccc1)c1ccccc1,0.5% (inactive)
10,Cc1cccc(NC(=O)Cn2c(=O)n(Cc3ccccc3)c(=O)c3c(C)c(C)sc32)c1,6.7% (inactive)
11,CC(C)CNC(=O)COC(=O)c1ccccc1OCC(=O)Nc1ccc(Br)cc1,1% (inactive)
12,O=C(Nc1nnc(SCc2ccccc2Cl)s1)c1cccc([N+](=O)[O-])c1,-9.7% (inactive)
13,Brc1ccc(-c2csc(N/N=C/c3ccc4c(c3)OCO4)n2)cc1,18.4% (inactive)
14,CCOc1ccc2c(=O)c(-c3ccc4c(c3)OCCCO4)c(C)oc2c1,3% (inactive)
15,CCOc1ccc(NC(=O)COc2ccc(C(=O)NC3CCCc4ccccc43)cc2OC)cc1 (stereo not drawn),37% (inactive)
16,COc1cc(/C=N/NC(=O)CCc2n[nH]c(=O)[nH]c2=O)ccc1O,15.1% (inactive)
17,O=C(COC(=O)Cc1ccc(F)cc1)Nc1cc(S(=O)(=O)N2CCOCC2)ccc1N1CCCC1,-2.5% (inactive)
18,COc1ccc(/C=C2/C(=O)OCc3cc(OC)c(OC)cc32)c(OC)c1,4% (inactive)
19,O=C(CCCN1C(=O)/C(=C/c2ccco2)SC1=S)Nc1ccccc1,2.1% (inactive)
20,O=C(Oc1ccc([N+](=O)[O-])cc1)c1ccc(Cl)c(S(=O)(=O)N2CCCCC2)c1,-4.7% (inactive)

row,Compound,activation
1,COc1ccc(OC)c(/C=C/C(=O)OCC(=O)Nc2ccc3c(c2)OCCO3)c1,-3.7% (inactive)
2,COCCn1c(C)cc(C2=NNC(=Nc3ccc(F)cc3)SC2)c1C,120% (active)
3,CC(C)[C@H](NC(=O)c1ccc(F)cc1)C(=O)OCC(=O)NC(=O)c1cccn1C,25.8% (inactive)
4,COC(=O)c1ccc(OCC(O)CN(CCO)CC(O)Cn2ccc3ccccc32)cc1 (stereo not drawn),8.9% (inactive)
5,Cc1ccc(C)c(NC(=S)NCC(c2cccnc2)N2CCOCC2)c1 (stereo not drawn),5% (inactive)
6,O=C(NCC1CCCO1)/C(=C/c1ccc(Cl)cc1)NC(=O)c1ccccc1 (stereo not drawn),0.2% (inactive)
7,CC(=C/c1ccccc1)/C=N/NC(=O)c1cc(C)oc1C,-1.7% (inactive)
8,O=C(COC(=O)Cn1cnc2ccccc21)Nc1cccc2c1C(=O)c1ccccc1C2=O,7.9% (inactive)
9,CCCC(=O)Nc1cccc(NC(=S)NC(=O)C(C)Oc2ccc(Cl)cc2Cl)c1 (stereo not drawn),-4.3% (inactive)
10,CC(NC(=O)CSc1nc2c(cc1C#N)CN(C)CC2)c1ccccc1 (stereo not drawn),-1.5% (inactive)
11,COc1ccc2c(CN3CCN(S(=O)(=O)c4cccs4)CC3)cc(=O)oc2c1,1.6% (inactive)
12,O=C1N(Cc2ccc3c(c2)OCO3)c2ccccc2C1(O)c1c[nH]c2ccccc12 (stereo not drawn),65.9% (active)
13,COc1ccc(NC(=O)c2ccc(C#CC(C)(C)O)cc2)cc1,2.8% (inactive)
14,N#Cc1c(-c2ccc(F)cc2)cc(C2CC2)nc1SCC(=O)c1cccs1,12.6% (inactive)
15,C=CCn1c(SCn2nnc3ccccc3c2=O)nnc1-c1ccc(Cl)cc1,4.1% (inactive)
16,Cc1cccc(-n2c(C)cc(/C=N/NC(N)=S)c2C)c1,-1.9% (inactive)
17,Cc1ccc(NC(=O)CC2C(=O)N(Cc3ccccc3)C(=S)N2NC(=O)c2cccc(F)c2)c(C)c1 (stereo not drawn),2.6% (inactive)
18,Cc1c(Cl)cccc1NC(=O)CC1SC(=NCC2CCCO2)NC1=O (stereo not drawn),2.9% (inactive)
19,Cc1sc2ncnc(Sc3nc4ccccc4s3)c2c1C,12.1% (inactive)
20,CC(C)(C)OC(=O)N/N=C/c1ccc(C(=O)O)cc1,0.2% (inactive)

row,Compound,activation
1,O=C(CCCCCNC(=O)c1ccccc1)N/N=C/c1ccccc1,-6.5% (inactive)
2,Clc1cccc(N=C2NN=C(c3ccc4c(c3)OCCO4)CS2)c1,4.8% (inactive)
3,Cc1cccc2cc(CN(Cc3cccs3)C(=S)NCc3ccco3)c(=O)[nH]c12,3.8% (inactive)
4,COc1cc(C(=O)NCc2nnc(SCC(=O)Nc3nc4ccc(C)cc4s3)o2)cc(OC)c1OC,10.4% (inactive)
5,COc1ccc(C(=O)OCC(=O)NC(=O)CCSc2ccccc2)cc1,0.6% (inactive)
6,COc1ccc(-c2csc(NC(=O)CCCc3cccs3)n2)cc1,-1.8% (inactive)
7,O=C(N/N=C/c1cccc([N+](=O)[O-])c1)C1CC(=O)N(c2ccc(Br)cc2)C1 (stereo not drawn),-1.9% (inactive)
8,O=C(NCCc1ccccn1)c1cc(-c2ccc(Cl)cc2)nc2ccccc12,0.7% (inactive)
9,CC(C)N1C(=O)N(c2ccccc2)C(C)(O)CC1(C)C (stereo not drawn),3.2% (inactive)
10,C/C(=N\NC(=O)CCn1nc(C)cc1C)C(C)(C)C,2.8% (inactive)
11,Cc1csc(=Nc2ccccc2)n1CCO,0.8% (inactive)
12,Cc1cc([N+](=O)[O-])ccc1NC(=O)C1CCCO1 (stereo not drawn),1.8% (inactive)
13,Cc1ccc(S(=O)(=O)C2C(=O)NC3(C)CC2c2ccccc2O3)cc1 (stereo not drawn),0.7% (inactive)
14,Cc1cc(Br)ccc1SCC(=O)OCC(=O)NCc1ccc2c(c1)OCO2,4.5% (inactive)
15,CC(=O)N1CCN(CC(=O)Nc2ccc(SC(F)F)cc2)CC1,2.9% (inactive)
16,Cc1cccc(OCc2ccc(C(=O)Nc3ccc(F)cc3)cc2)c1,-6.2% (inactive)
17,Cc1ccc(NC(=O)CN(C)Cc2ccc(F)cc2)c([N+](=O)[O-])c1,-1% (inactive)
18,Cc1ccc(-n2c(C)cc(C(=O)CSc3nnc4ccccn34)c2C)cc1,-2.4% (inactive)
